Results published in PubChem BioAssay (Tox21).
Results filed as inconclusive are left out. Active and inactive are the calls of the source. Unless noted, calls follow the shape of the dose curve; as a rule, active = well fitted curve in the direction sought with a large enough effect in the repeat runs; inconclusive = weak or mixed curves; inactive = no such curve, though single readings can be large; an effect the other way counts as inactive or inconclusive.

Experiments:
[1] = qHTS assay to identify small molecule agonists of the vitamin D receptor (VDR) signaling pathway - cell viability counter screen (AID 743224); also: series mostly up to about 63 µM; % is scaled to controls: 0 for no effect and ±100 for the full control effect; nearly all actives have a fitted effect of over 50% in size
Outline: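 In parallel with the bla FRET readout, cytotoxicity toward VDR-bla cells after 16 h compound exposure was assessed by CellTiter-Glo, with luminescence recorded after a 30 min room-temperature incubation.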

[2] = qHTS assay to identify small molecule antagonists of the vitamin D receptor (VDR) signaling pathway - cell viability counter screen (AID 743225); also: % is scaled to controls: 0 for no effect and ±100 for the full control effect; nearly all actives have a fitted effect of over 50% in size
Outline: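 Viability counter screen run in the same wells as the beta-lactamase reporter assay: HEK 293T VDR-UAS-bla cells, 16 h compound exposure at 37C with 3 nM (final) 1-alpha,25-dihydroxyvitamin D3. CellTiter-Glo luminescence, 30 min, room temperature.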

[3] = qHTS assay to identify small molecule agonists of the NFkB signaling pathway - cell viability counter screen (AID 1159515; calls by dose curve; also: series mostly up to about 61 µM; % is scaled to controls: 0 for no effect and ±100 for the full control effect; nearly all actives have a fitted effect of over 55% in size)
Outline: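 Plate 2,000 NFkB-bla ME-180 cells/well; incubate overnight. Add compounds, 5 hr at 37 C. Add FRET substrate, 1.5 hr RT. Add CellTiter-Glo, 30 min RT; read luminescence.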

[4] = qHTS assay to identify small molecule agonists of the endoplasmic reticulum stress response signaling pathway (AID 1159516; active = well fitted activation curve with a large enough effect in the signal ratio in the repeat runs, not every such curve was filed as active; the % refers to the signal ratio; also: potency is read from the fitted curve at half-maximal effect; as to activation: % is scaled to controls: 0 for no effect and ±100 for the full control effect)
Outline: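 Beta-lactamase expression from the ER stress response element in HeLa reporter cells is quantified with the LiveBLAzer B/G FRET substrate, read at 405 nm excitation after 2 hr at room temperature, following 5 hr compound treatment at 37 C.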

[5] = qHTS assay to identify small molecule agonists of the endoplasmic reticulum stress response signaling pathway - cell viability counter screen (AID 1159517; calls by dose curve; also: series mostly up to about 61 µM; % is scaled to controls: 0 for no effect and ±100 for the full control effect; nearly all actives have a fitted effect of over 50% in size)
Outline: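 After overnight attachment, ESRE-bla HeLa cells were treated with Tox21 library compounds for 5 hr. CellTiter-Glo luminescence, read 30 min post-addition at room temperature, reported viability.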

[6] = qHTS assay to identify small molecule antagonists of the retinoid-related orphan receptor gamma (ROR-gamma) signaling pathway - cell viability counter screen (AID 1159520); also: % is scaled to controls: 0 for no effect and ±100 for the full control effect; nearly all actives have a fitted effect of over 50% in size
Outline: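 Cytotoxicity was read from cellular ATP (CellTiter-Glo luminescence) after 16 hr at 37 C with 1 uM doxycycline induction. The inducer was added 2 hr after compound transfer to Tet-on ROR gamma CHO cells.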

[7] = molecular target: Nuclear receptor ROR-gamma (Homo sapiens) (UniProt P51449); assay: qHTS assay to identify small molecule antagonists of the retinoid-related orphan receptor gamma (ROR-gamma) signaling pathway (AID 1159521)
Outline: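 Luminescence readout (ONE-Glo, 30 min RT) after 16 h doxycycline induction; loss of signal scored as antagonism. CHO cells with TET-inducible RORγ and RORE-LUC reporter; compounds added 2 h before 1 uM final doxycycline.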

[8] = qHTS assay to identify small molecule agonists of the AP-1 signaling pathway - cell viability counter screen (AID 1159525; calls by dose curve; also: nearly all actives have a fitted effect of over 55% in size)
Outline: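 Intracellular ATP by Cell Titer Glo luminescence (30 min, RT) in the same ME-180 AP-1-bla wells after the 5 h compound exposure at 37 °C. Normalised to tetra n-octyl ammonium bromide and DMSO controls.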

[9] = qHTS assay to identify small molecule agonists of the AP-1 signaling pathway (AID 1159526; calls by dose curve; also: % is scaled to controls: 0 for no effect and ±100 for the full control effect)
[10] = molecular target: Retinoic acid receptor RXR-alpha (Homo sapiens) (UniProt P19793); assay: qHTS assay to identify small molecule agonists of the RXR signaling pathway (AID 1159527; calls by dose curve; also: % is scaled to controls: 0 for no effect and ±100 for the full control effect; nearly all actives have a fitted effect of over 35% in size)
Outline: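 Agonist mode; 9-cis retinoic acid positive control. HEK 293T UAS-bla reporter cells, 2% charcoal-stripped FBS, 16 hr compound exposure at 37 C/5% CO2. LiveBLAzer B/G FRET substrate 2 hr RT; ex 405, em 460/530 nm.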

[11] = qHTS assay to identify small molecule agonists of the RXR signaling pathway - cell viability counter screen (AID 1159529); also: nearly all actives have a fitted effect of over 50% in size; also: potency is read from the fitted curve at half-maximal effect; as to activity change, negative = cytotoxicity: series mostly up to about 77 µM; % is scaled to controls: 0 for no effect and ±100 for the full control effect
Outline: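 Luminescence from CellTiter-Glo (30 min, RT) measured viability in the same wells as the beta-lactamase reporter readout. Cells: GeneBLAzer RXR-alpha HEK 293T, 2% charcoal-stripped FBS. Compound exposure 16 hr, 37 C.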

[12] = qHTS assay to identify small molecule antagonists of the retinoid acid receptor (RAR) signaling pathway - cell viability counter screen (AID 1159551); also: % is scaled to controls: 0 for no effect and ±100 for the full control effect; nearly all actives have a fitted effect of over 35% in size
Outline: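 Viability of C3RL4 cells is quantified from ATP by luminescence after 6 h treatment at 37 C with compounds and 1 uM retinol.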

[13] = qHTS assay to identify small molecule antagonists of the retinoic acid receptor (RAR) signaling pathway (AID 1159552)
Outline: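 Luminescence from a RARE luciferase reporter in C3RL4 cells served as read-out. Cells received compounds together with 1 uM final retinol and incubated 6 hr at 37 C before detection reagent was added for 30 min at room temperature.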

[14] = qHTS assay to identify small molecule agonists of the retinoic acid receptor (RAR) signaling pathway (AID 1159553); also: potency is read from the fitted curve at half-maximal effect; as to activation: % is scaled to controls: 0 for no effect and ±100 for the full control effect
Outline: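 Compounds dissolved in DMSO were pinned onto C3RL4 cells seeded the previous day, and plates were held 6 hr at 37 C. RARE-driven luciferase output was then read by luminescence.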

[15] = qHTS assay to identify small molecule antagonists of the estrogen related receptor (ERR) signaling pathway from Tox21 library - cell viability counter screen (AID 1224834); also: % is scaled to controls: 0 for no effect and ±100 for the full control effect; nearly all actives have a fitted effect of over 30% in size
Outline: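 In this quantitative HTS format, ERR cells receive compounds in DMSO and are incubated for 17.5 h at 37 C. Live-cell protease activity is then detected with CellTiter-Fluor.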

[16] = molecular target: Luciferin 4-monooxygenase (Photinus pyralis) (UniProt P08659); assay: qHTS assay to identify small molecule inhibitors of firefly luciferase (AID 1224835); also: nearly all actives have a fitted effect of over 25% in size; also: potency is read from the fitted curve at half-maximal effect
Outline: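 Inhibition of purified Photinus luciferase is measured by luminescence. Substrate levels (D-luciferin, ATP) sit at their KM values. Each compound is tested in a concentration series.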

[17] = qHTS assay to identify small molecule agonists of the constitutive androstane receptor (CAR) signaling pathway - cell viability counter screen (AID 1224836); also: series mostly up to about 92 µM; % is scaled to controls: 0 for no effect and ±100 for the full control effect; nearly all actives have a fitted effect of over 45% in size
Outline: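 Viability read-out: CellTiter-Fluor fluorescence after 23 h compound exposure at 37 C/5% CO2 in double-stable HepG2-CYP2B6-hCAR cells, with PK11195 present at 0.75 uM final; compounds tested in 15-point titration.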

[18] = qHTS assay to identify small molecule antagonists of the constitutive androstane receptor (CAR) signaling pathway - cell viability counter screen (AID 1224837); also: series mostly up to about 92 µM; % is scaled to controls: 0 for no effect and ±100 for the full control effect; nearly all actives have a fitted effect of over 45% in size
Outline: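 In quantitative HTS format, compounds at 15 concentrations were applied to HepG2 cells double-transfected with hCAR and CYP2B6-2.2kb under 50 nM CITCO stimulation; live-cell protease activity was read after 23 hr via CellTiter-Fluor.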

[19] = molecular target: Nuclear receptor subfamily 1 group I member 3 (Homo sapiens) (UniProt Q14994); assay: qHTS assay to identify small molecule agonists of the constitutive androstane receptor (CAR) signaling pathway (AID 1224839); also: nearly all actives have a fitted effect of over 15% in size; also: potency is read from the fitted curve at half-maximal effect
Outline: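 Luminescence read-out (ONE-Glo, 30 min, room temperature) from double-stable HepG2-CYP2B6-hCAR cells exposed 24 h to 15-point compound series in presence of 0.75 uM PK11195 final.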

[20] = molecular target: Nuclear receptor subfamily 1 group I member 3 (Homo sapiens) (UniProt Q14994); assay: qHTS assay to identify small molecule antagonists of the constitutive androstane receptor (CAR) signaling pathway (AID 1224838); also: % is scaled to controls: 0 for no effect and ±100 for the full control effect; nearly all actives have a fitted effect of over 40% in size
Outline: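 CITCO-stimulated (50 nM final) HepG2 cells stably transfected with hCAR and CYP2B6-2.2kb luciferase were exposed to compounds at 15 concentrations for 24 h at 37 C/5% CO2. A luciferase reagent was added and luminescence recorded after 30 min.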

Retinoic acid receptor RXR-alpha (Homo sapiens), sequence (P19793 whole entry, looked up): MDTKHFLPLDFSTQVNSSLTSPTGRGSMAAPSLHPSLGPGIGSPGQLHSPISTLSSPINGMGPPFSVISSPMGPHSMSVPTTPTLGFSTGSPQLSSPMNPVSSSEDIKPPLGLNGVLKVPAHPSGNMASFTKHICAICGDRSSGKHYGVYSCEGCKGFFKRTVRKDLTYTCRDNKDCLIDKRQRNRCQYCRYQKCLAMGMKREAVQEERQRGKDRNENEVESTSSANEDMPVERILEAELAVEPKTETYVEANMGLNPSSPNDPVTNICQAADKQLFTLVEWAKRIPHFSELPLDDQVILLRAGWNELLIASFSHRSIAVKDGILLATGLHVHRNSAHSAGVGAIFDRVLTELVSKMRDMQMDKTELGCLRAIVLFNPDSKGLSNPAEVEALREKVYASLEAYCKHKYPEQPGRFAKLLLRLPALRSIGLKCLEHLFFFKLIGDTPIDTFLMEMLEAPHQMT
Luciferin 4-monooxygenase (Photinus pyralis), sequence (P08659 whole entry, looked up): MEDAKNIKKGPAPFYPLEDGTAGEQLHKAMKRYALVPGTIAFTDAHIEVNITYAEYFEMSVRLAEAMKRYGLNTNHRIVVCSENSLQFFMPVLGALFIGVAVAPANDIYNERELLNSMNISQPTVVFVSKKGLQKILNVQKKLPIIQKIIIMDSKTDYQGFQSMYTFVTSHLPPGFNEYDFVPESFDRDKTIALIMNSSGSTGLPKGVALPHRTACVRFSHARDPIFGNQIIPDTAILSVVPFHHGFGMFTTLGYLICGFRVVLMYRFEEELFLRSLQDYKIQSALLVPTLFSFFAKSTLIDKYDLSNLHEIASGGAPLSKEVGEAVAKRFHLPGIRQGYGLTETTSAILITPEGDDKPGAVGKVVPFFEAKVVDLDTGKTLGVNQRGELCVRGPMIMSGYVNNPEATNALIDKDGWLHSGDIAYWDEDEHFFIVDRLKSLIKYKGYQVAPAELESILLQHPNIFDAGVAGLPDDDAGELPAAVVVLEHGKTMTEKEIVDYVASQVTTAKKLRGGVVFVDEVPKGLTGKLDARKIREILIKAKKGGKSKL
Nuclear receptor subfamily 1 group I member 3 (Homo sapiens), sequence (Q14994 whole entry, looked up): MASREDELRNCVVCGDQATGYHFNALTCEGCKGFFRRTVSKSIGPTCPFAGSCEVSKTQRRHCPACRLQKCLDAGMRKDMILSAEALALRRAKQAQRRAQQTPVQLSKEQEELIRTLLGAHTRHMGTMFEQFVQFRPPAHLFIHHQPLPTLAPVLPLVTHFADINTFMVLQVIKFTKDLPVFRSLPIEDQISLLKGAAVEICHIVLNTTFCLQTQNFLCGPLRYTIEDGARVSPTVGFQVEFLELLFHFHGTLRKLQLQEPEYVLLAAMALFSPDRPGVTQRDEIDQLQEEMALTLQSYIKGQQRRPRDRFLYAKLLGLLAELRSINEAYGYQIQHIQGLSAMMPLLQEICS

COc1ccccc1N1CCN(CC(O)COc2cc(OC)c(OC)c(OC)c2)CC1 (centres undefined)
inactive: outcome [1] | outcome [2] | outcome [3] | Potency [4] | outcome [5] | outcome [6] | outcome [7] | outcome [8] | Potency [9] | Potency [10] | Potency [11] | outcome [12] | outcome [13] | Potency [14] | outcome [15] | Potency [16] | outcome [17] | outcome [18] | Potency [19]

CNC(=O)c1c(I)c(NC(C)=O)c(I)c(C(=O)O)c1I
inactive: outcome [1] | outcome [2] | outcome [3] | Potency [4] | outcome [5] | outcome [6] | outcome [7] | outcome [8] | Potency [9] | Potency [10] | Potency [11] | outcome [12] | outcome [13] | Potency [14] | outcome [15] | Potency [16] | outcome [17] | outcome [18]

CCOC(=O)c1ccc(N(C)C)cc1
active: Potency [14] 15.4 µM | Potency [16] 35.6 µM | Potency [19] 30.6 µM
inactive: outcome [1] | outcome [2] | outcome [3] | Potency [4] | outcome [5] | outcome [6] | outcome [7] | outcome [8] | Potency [9] | Potency [10] | Potency [11] | outcome [12] | outcome [13] | outcome [15] | outcome [17] | outcome [18]

CC(C)(C)NCC(O)COc1cccc2c1CCC(=O)N2 (centres undefined)
inactive: outcome [1] | outcome [2] | outcome [3] | Potency [4] | outcome [5] | outcome [6] | outcome [7] | outcome [8] | Potency [9] | Potency [10] | Potency [11] | outcome [12] | outcome [13] | Potency [14] | outcome [15] | Potency [16] | outcome [17] | outcome [18] | Potency [19]

Cc1ccc(NC(N)=O)cc1
inactive: outcome [1] | outcome [2] | outcome [3] | Potency [4] | outcome [5] | outcome [6] | outcome [7] | outcome [8] | Potency [9] | Potency [10] | Potency [11] | outcome [12] | outcome [13] | Potency [14] | outcome [15] | Potency [16] | outcome [17] | outcome [18] | Potency [19]

CCCCCCC(=O)c1ccccc1
inactive: outcome [1] | outcome [2] | outcome [3] | Potency [4] | outcome [5] | outcome [6] | outcome [7] | outcome [8] | Potency [9] | Potency [10] | Potency [11] | outcome [12] | outcome [13] | outcome [15] | outcome [17] | outcome [18]
active: Potency [14] 54.5 µM | Potency [16] 7.1 µM

Cc1ccc(O)c([N+](=O)[O-])c1
active: Potency [11] 24.8 µM
inactive: outcome [1] | outcome [2] | outcome [3] | Potency [4] | outcome [5] | outcome [6] | outcome [7] | outcome [8] | Potency [9] | Potency [10] | outcome [12] | outcome [13] | Potency [14] | outcome [15] | Potency [16] | outcome [17] | outcome [20] | Potency [19]

O=C(O)Cc1c(Cl)ccc(Cl)c1Cl
inactive: outcome [1] | outcome [2] | outcome [3] | Potency [4] | outcome [5] | outcome [6] | outcome [7] | outcome [8] | Potency [9] | Potency [10] | Potency [11] | outcome [12] | outcome [13] | Potency [14] | outcome [15] | Potency [16] | outcome [17] | outcome [18] | Potency [19]

CC(=O)/C=C/C=C1/C2CCC(C2)C1(C)C (centres undefined)
inactive: outcome [1] | outcome [2] | outcome [3] | Potency [4] | outcome [5] | outcome [6] | outcome [7] | outcome [8] | Potency [9] | Potency [10] | Potency [11] | outcome [12] | outcome [13] | Potency [14] | outcome [15] | Potency [16] | outcome [17] | outcome [18]

CCCC(=O)OC
inactive: outcome [1] | outcome [2] | outcome [3] | Potency [4] | outcome [5] | outcome [6] | outcome [7] | outcome [8] | Potency [9] | Potency [10] | Potency [11] | outcome [12] | outcome [13] | Potency [14] | outcome [15] | Potency [16] | outcome [17] | outcome [18]

COC(=O)c1ccc(NC(C)=O)cc1OC
inactive: outcome [1] | outcome [2] | outcome [3] | Potency [4] | outcome [5] | outcome [6] | outcome [7] | outcome [8] | Potency [9] | Potency [10] | Potency [11] | outcome [12] | outcome [13] | Potency [14] | outcome [15] | Potency [16] | outcome [17] | outcome [18] | Potency [19]

C[Si](C)(C)O[Si](O)(O)O
inactive: outcome [2] | outcome [3] | Potency [4] | outcome [5] | outcome [6] | outcome [7] | outcome [8] | Potency [9] | Potency [10] | Potency [11] | outcome [12] | outcome [13] | Potency [14] | outcome [15] | Potency [16] | outcome [17] | outcome [18]

Cc1cccc(N)n1
inactive: outcome [1] | outcome [2] | outcome [3] | Potency [4] | outcome [5] | outcome [6] | outcome [7] | outcome [8] | Potency [9] | Potency [10] | Potency [11] | outcome [12] | outcome [13] | Potency [14] | outcome [15] | Potency [16] | outcome [17] | outcome [18]

c1cc2ccc3ccc4ccc5cccc6c(c1)c2c3c4c56
active: Potency [4] 1.74 µM
inactive: activity change, negative = cytotoxicity [1] 11.1% [at 2.7 µM] | viability change, negative = cytotoxic [2] -0.521% [at 3.11 µM] | activity, negative = cytotoxic [3] -1.06% [at 3.12 µM] | activity change, negative = cytotoxicity [5] 6.55% [at 3.11 µM] | activity, negative = cytotoxicity [6] 0.12% [at 3.27 µM] | activity change, negative = inhibition [7] 7.63% [at 3.27 µM] | viability change, negative = cytotoxic [8] -12.5% [at 2.72 µM] | activation [9] -1.11% [at 2.72 µM] | activation [10] 5.24% [at 2.71 µM] | activity change, negative = cytotoxicity [11] 0.199% [at 2.72 µM] | activity change, negative = cytotoxicity [12] 4.71% [at 3.27 µM] | activity, negative = inhibition [13] -1.28% [at 3.27 µM] | activation [14] -0.114% [at 3.75 µM] | viability change, negative = cytotoxic [15] 2.9% [at 3.27 µM] | activity change, negative = inhibition [16] 1.19% [at 4.07 µM] | viability change, negative = cytotoxic [17] 2.84% [at 3.27 µM] | activity change, negative = cytotoxicity [18] 2.07% [at 3.26 µM] | activation [19] 5.04% [at 3.27 µM]
